# Assay results taken from PubChem BioAssay (Tox21).
# Values joined by “and” are separate entries in the source; they are usually repeats but may differ in a detail not shown here. Identical values can stand only once. Inconclusive results are not listed. Where a call stands in place of a potency, no number is given. The source holds several records for some structures; these can differ, active in one and inactive in another. Active and inactive are the calls of the source. Unless noted, the call rests on the fitted dose curve; in most records, active means well fitted curve in the direction sought with a large enough effect in the repeat runs; inconclusive means weak or mixed curves; inactive means no such curve, though single readings can be large; an effect the other way counts as inactive or inconclusive.
# Assays:
# [1] = qHTS assay to identify small molecule agonists of the hypoxia (HIF-1) signaling pathway - cell viability counter screen (AID 1224844; calls by dose curve; further: nearly all actives have a fitted effect of over 50% in size; further: potency means the concentration at half of the fitted maximal effect)
# Procedure, shortened: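 Cytotoxicity was measured in parallel with the HRE-driven beta-lactamase readout: after 17 hrs of compound exposure at 37C, HRE-bla ME-180 cells received CellTiter-Glo and luminescence was recorded 30 min later.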
# [2] = qHTS assay to identify small molecule agonists of H2AX (AID 1224845; active means well fitted activation curve with a large enough effect in the signal ratio in the repeat runs, not every such curve was filed as active; the % refers to the signal ratio; further: potency means the concentration at half of the fitted maximal effect)
# Procedure, shortened: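 Wild-type CHO-K1 cells, plated overnight, exposed 3hr at 37C to 15 concentrations (0.76% DMSO final). Lysed, then HTRF anti-pH2AX (S139) cryptate and anti-H2AX-d2 antibodies, 24 hr room temperature; 665/620 nm emission read.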
# [3] = qHTS assay to identify small molecule agonists of the hypoxia (HIF-1) signaling pathway (AID 1224846; active means well fitted activation curve with a large enough effect in the signal ratio in the repeat runs, not every such curve was filed as active; the % refers to the signal ratio)
# Procedure, shortened: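 Compounds from the Tox21 10K library, dissolved in DMSO, are tested for induction of a hypoxia response element–controlled beta-lactamase reporter in ME-180 cells. Exposure lasts 17 hrs at 37C after a 5 hr settling period, followed by CCF4-AM FRET substrate.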
# [4] = qHTS assay to identify small molecule agonists of H2AX - cell viability counter screen (AID 1224847; calls by dose curve; further: nearly all actives have a fitted effect of over 30% in size; further: potency means the concentration at half of the fitted maximal effect)
# Procedure, shortened: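 We seed wild-type CHO-K1 cells overnight, treat them for 3 hr at 37C with compounds in 15-concentration series, and quantify remaining viability by CellTiter-Glo luminescence.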
# [5] = qHTS assay to identify small molecule antagonists of the estrogen related receptor (ERR) signaling pathway from Tox21 library (AID 1224848); further: nearly all actives have a fitted effect of over 50% in size; further: potency means the concentration at half of the fitted maximal effect
# Procedure, shortened: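 Compounds dissolved in DMSO are pin-transferred onto ERR reporter cells (2,000 per well) that have settled for 6 h at 37 C. Plates then incubate 18 h at 37 C before ONE-Glo luciferase reagent and a luminescence read 30 min later.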
# [6] = qHTS assay to identify small molecule agonists of the estrogen related receptor (ERR) signaling pathway from Tox21 library (AID 1224849; calls by dose curve; further: nearly all actives have a fitted effect of over 15% in size); conditions: ERR reporter cell line, ONE-Glo luciferase, 18 h; at 92.4 µM (top of the series)
# Procedure, shortened: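 Cells carrying the ERR reporter were plated and allowed to settle for 6 h, exposed to library compounds for 18 h at 37 C, then lysed with ONE-Glo and luminescence measured.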
# [7] = qHTS RealTime-Glo MT Cell Viability Assay in HepG2 cells - 24 hour (AID 1224867); further: nearly all actives have a fitted effect of over 50% in size; further: potency means the concentration at half of the fitted maximal effect
# Procedure, shortened: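 HepG2 cells (600/well) were dispensed with RealTime-Glo reagents, incubated 5 h at 37 °C, then treated with compounds in DMSO for up to 40 h. Nonlytic NanoLuc luminescence reflecting viable cells was read at each stated time point.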
# [8] = qHTS RealTime-Glo MT Cell Viability Assay in HEK293 cells - 32 hour (AID 1224868); further: nearly all actives have a fitted effect of over 50% in size; further: potency means the concentration at half of the fitted maximal effect
# Procedure, shortened: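 HEK293 cells seeded with NanoLuc/prosubstrate reagent, rested 5 h at 37 C, then dosed and kept at 37 C up to 40 h. Nonlytic real-time luminescence from viable cells read at 0, 8, 16, 24, 32 and 40 h.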
# [9] = A CellTox Green Cytotoxicity Assay to monitor cytotoxicity in HEK293 cells - 0 hour (AID 1224869); further: nearly all actives have a fitted effect of over 50% in size; further: potency means the concentration at half of the fitted maximal effect
# Procedure, shortened: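 Cells (HEK293, 600/well) and dye reagent are dispensed together. After 5 h at 37 C, 23 nL compound is pinned in. Plates stay at 37 C for 40 h with fluorescence read at 0h, 8h, 16h, 24h, 32h and 40h.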
# [10] = qHTS RealTime-Glo MT Cell Viability Assay in HepG2 cells - 40 hour (AID 1224870); further: nearly all actives have a fitted effect of over 50% in size
# Procedure, shortened: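 HepG2 cells (600/well) mixed with RealTime-Glo MT reagent, settled 5 h at 37 C/5% CO2 before compound addition. Nonlytic NanoLuc luminescence from viable-cell prosubstrate reduction read repeatedly during 40 h treatment at 37 C.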
SMILES,Potency [1],Potency [2],outcome [3],Potency [4],Potency [5],"activity change, positive = activation [6]",Potency [7],Potency [8],Potency [9],Potency [10]
Cc1cc(Cl)ccc1N=CN(C)C,inactive,inactive,inactive,inactive,inactive,-6.81% (inactive) and 2.85% (inactive),inactive,inactive,inactive,
N#Cc1cccnc1,inactive,inactive,inactive,inactive,inactive,5.82% (inactive) and 1.56% (inactive),inactive,inactive,inactive,inactive
CCNCC,inactive,inactive,inactive,inactive,inactive,1.09% (inactive) and 1.12% (inactive),inactive,inactive,inactive,
CCCCOC(=O)COC(=O)c1ccccc1C(=O)OCCCC,inactive,inactive,inactive,inactive,inactive,4.38% (inactive) and 0.695% (inactive),inactive,inactive,inactive,inactive
CCCCCCCCCCCCCl,inactive,inactive,inactive,inactive,,,inactive,inactive,inactive and 24.5 µM (active),inactive
O=NN1CCOCC1,inactive,inactive,inactive,inactive,,,inactive,inactive and 2.19 µM (active),inactive,inactive
CCC(=O)Nc1ccc(Cl)c(Cl)c1,inactive,inactive,inactive,inactive,,,inactive,44.5 µM (active),inactive,inactive
CC(O)CN(CC(C)O)CC(C)O (centres undefined),inactive,inactive,inactive,inactive,,,inactive,inactive,inactive,inactive
Cc1ccc([N+](=O)[O-])cc1,inactive,inactive,inactive,inactive,,,inactive,inactive,inactive,inactive
CC1(C)Cc2cccc(O)c2O1,inactive,inactive,inactive,inactive,,,inactive,inactive,inactive,
[Cl-].[Cl-].[Cl-].[Fe+3],inactive,inactive,inactive,inactive,,,inactive,inactive,inactive,inactive
CCNc1nc(Cl)nc(NC(C)(C)C#N)n1,inactive,inactive,inactive,inactive,,,inactive,inactive,inactive,inactive
COc1ccc(O)c(C(C)(C)C)c1,inactive,inactive,inactive,inactive,,,inactive,inactive,inactive,
ClC(Cl)=C(Cl)C(Cl)=C(Cl)Cl,inactive,inactive,inactive,inactive,,,inactive,inactive,inactive,
ClCc1ccccn1,inactive,inactive,inactive,inactive,,,inactive,inactive,inactive,inactive
CCOS(=O)(=O)OCC,inactive,inactive,inactive,inactive,,,inactive,inactive,inactive,
CNC(=S)S,inactive,inactive,inactive,inactive,,,inactive,inactive,inactive,
Cc1ccc(N=CN(C)C=Nc2ccc(C)cc2C)c(C)c1,43.8 µM (active) and 30.9 µM (active) and inactive,inactive,inactive,101 µM (active) and inactive,,,inactive,43.8 µM (active) and 43.6 µM (active) and inactive,inactive,
ClC(Cl)(Cl)Br,inactive,inactive,inactive,inactive,,,inactive,inactive,inactive,inactive
OCCOCCO,inactive,inactive,inactive,inactive,,,inactive,inactive,inactive,
Nc1ncn[nH]1,inactive,inactive,inactive,inactive,,,inactive,inactive,inactive,

SMILES,Potency [1],Potency [2],outcome [3],Potency [4],Potency [5],"activity change, positive = activation [6]",Potency [7],Potency [8],Potency [9],Potency [10]
C=C(C)C#N,inactive,inactive,inactive,inactive,,,inactive,inactive and 5.49 µM (active),inactive,inactive
c1ccc(C2CO2)cc1 (centres undefined),inactive,inactive,inactive,inactive,,,inactive,inactive,inactive,inactive
Clc1ccccc1-c1nnc(-c2ccccc2Cl)nn1,inactive,inactive,inactive,100 µM (active),,,inactive,inactive,inactive,inactive
CC(C)CON=O,inactive,inactive,inactive,inactive,,,inactive,inactive,inactive,inactive
O=NN(c1ccccc1)c1ccccc1,inactive,inactive,inactive,inactive,,,inactive,inactive,inactive,
CCOC(=O)c1ccccc1N,inactive,inactive,inactive,inactive,,,inactive,inactive,inactive,
COP(=O)(NC(C)=O)SC (centres undefined),inactive,inactive,inactive,inactive,,,inactive,inactive,inactive,inactive
CCC/C=N/O,inactive,inactive,inactive,inactive,,,inactive,inactive,inactive,
CC(C)(C#N)N=NC(C)(C)C#N,inactive,inactive,inactive,inactive,,,inactive,inactive,inactive,inactive
CC(C)COC(=O)c1ccccc1C(=O)OCC(C)C,inactive,inactive,inactive,inactive,,,inactive,inactive,inactive,inactive
C[C@]12CC[C@H]3[C@@H](CCC4=CC(=O)CC[C@@H]43)[C@@H]1CC[C@@H]2O,inactive,99.8 µM (active),inactive,inactive,,,inactive,inactive,inactive,inactive
Cl,inactive,inactive,inactive,inactive,,,inactive,inactive,inactive,
Clc1cccc(C(Cl)(Cl)Cl)n1,inactive,inactive,inactive,inactive,,,inactive,inactive,inactive,
C=CC(Cl)CCl (centres undefined),inactive,inactive,inactive,inactive,,,inactive,inactive,inactive,inactive
COP(=S)(OC)SCn1nnc2ccccc2c1=O,inactive,inactive,inactive,inactive,53.4 µM (active) and 61.1 µM (active),-43.4% (inactive) and -47.5% (inactive),inactive,,inactive,inactive
ClC(Cl)(Cl)c1ccccc1,inactive,inactive,inactive,inactive,,,inactive,inactive,inactive,inactive
CCOP(=O)(O)OCC (tested in a mixture with another compound),inactive,inactive,inactive,inactive and 28.2 µM (active),,,inactive and 48.6 µM (active),inactive and 4.33 µM (active),inactive,
CCCCSP(=O)(SCCCC)SCCCC,inactive,inactive,inactive,inactive,,,inactive,inactive,inactive,inactive
CC1=C(C(=O)Nc2ccccc2)SCCO1,inactive,inactive,inactive,inactive,,-23.3% (inactive) and -26.7% (inactive),inactive,inactive,inactive,inactive
CC1CC(=O)O1 (centres undefined),inactive,inactive,inactive,inactive,,,inactive,inactive,inactive,
CS(=O)(=O)NC(=O)c1cc(Oc2ccc(C(F)(F)F)cc2Cl)ccc1[N+](=O)[O-],inactive,inactive,inactive,inactive,,,inactive,inactive,inactive,inactive
